# Assay results from the antibiotic and cytotoxicity screens of Wong et al. (2023).
# The whole screen tested about 39,000 compounds, of which about 500 (1.3%) were called active. The sample holds actives, similar compounds and a random draw of the others, so the mix is not that of the screen.
# System: S. aureus RN4220
# Test: growth inhibition call (relative growth <= 0.2)
# Conditions: 50 µM
row,SMILES,growth inhibition call
1,Cc1nnc(SCC2=C(C(=O)[O-])N3C(=O)C(NC(=O)Cn4cnnn4)C3SC2)s1.[Na+] (stereo unspecified),active
2,COc1ccc(S(=O)(=O)N(C)C[C@@H]2Oc3c(NS(=O)(=O)c4ccc(C)cc4)cccc3C(=O)N([C@H](C)CO)C[C@@H]2C)cc1,inactive
3,COc1ccccc1C#Cc1ccc2c(c1)O[C@@H](CN(C)C(C)=O)[C@H](C)CN([C@@H](C)CO)S2(=O)=O,inactive
4,CN(C)CCOC(=O)COc1ccc(Cl)cc1.Cl,inactive
5,Brc1ccc(CSc2c[nH]c3ccccc23)cc1,active
6,O=C1NCC(=O)N2[C@@H]1C[C@@H](C(=O)O)[C@H]2c1ccc(O)cc1,inactive
7,CC(=O)N(C)C[C@H]1Oc2ncc(C#C[C@H](C)O)cc2C(=O)N([C@H](C)CO)C[C@H]1C,inactive
8,C[C@H](CO)N1C[C@H](C)[C@H](CN(C)Cc2ccc(C(=O)Nc3ccccc3N)cc2)Oc2ccc(NC(=O)Cn3cnnn3)cc2C1=O,inactive
9,O=S1(=O)C[C@@H]2NC(=S)N[C@@H]2C1,inactive
10,C[C@@H]1CN([C@H](C)CO)C(=O)CCCn2nncc2CO[C@@H]1CN(C)C(=O)Nc1cccc(C(F)(F)F)c1,active
11,Cc1c2oc3c(C)ccc(C(=O)N[C@@H]4C(=O)N[C@H](C(C)C)C(=O)N5CCC[C@H]5C(=O)N(C)CC(=O)N(C)[C@@H](C(C)C)C(=O)O[C@@H]4C)c3nc-2c(C(=O)N[C@@H]2C(=O)N[C@H](C(C)C)C(=O)N3CCC[C@H]3C(=O)N(C)CC(=O)N(C)[C@@H](C(C)C)C(=O)O[C@@H]2C)c(N)c1=O,inactive
12,CC(=CC(=O)OCCCCCCCCC(=O)O)CC1OCC(CC2OC2C(C)C(C)O)C(O)C1O (stereo unspecified),active
13,COc1ccc(NC(=O)N(C)C[C@@H]2Oc3c(NS(C)(=O)=O)cccc3C(=O)N([C@H](C)CO)C[C@H]2C)cc1,inactive
14,CO[C@@H]1CN(C)C(=O)c2ccc(NS(C)(=O)=O)cc2OC[C@H](C)N(C(=O)C2CCCCC2)C[C@@H]1C,inactive
15,CCC(=O)N[C@H]1C=C[C@@H](CC(=O)OC)O[C@H]1CO,inactive
16,CCS(=O)(=O)Nc1ccc2c(c1)C(=O)N(C)C[C@H](OC)[C@@H](C)CN(Cc1nccs1)[C@H](C)CO2,inactive
17,COc1cccc(S(=O)(=O)N(C)C[C@@H]2Oc3ncc(C#CC(C)C)cc3C(=O)N([C@@H](C)CO)C[C@H]2C)c1,inactive
18,CCNC(=O)C[C@H]1C=C[C@H](NC(=O)C2CC2)[C@H](CO)O1,inactive
19,C[C@@H]1CCCCO[C@H](CN(C)C(=O)Nc2cccc3ccccc23)[C@H](C)CN([C@@H](C)CO)C(=O)c2cc(NS(=O)(=O)c3ccc(Cl)cc3)ccc2O1,inactive
20,C[C@@H]1CN([C@H](C)CO)C(=O)c2cc(NC(=O)Nc3ccc4c(c3)OCO4)ccc2O[C@@H](C)CCCCO[C@@H]1CN(C)C(=O)c1ccccc1,inactive
21,C[C@@H]1CCCCO[C@H](CN(C)C)[C@H](C)CN([C@@H](C)CO)C(=O)c2cc(NC(=O)CCCN(C)C)ccc2O1,inactive
22,C[C@H]1OC(=O)c2c(O)ccc(O)c2[C@H]1O,inactive
23,Cc1cc(C)c(-c2ccc(NC(=O)[C@H](Cc3ccc(C(=O)NCCS(=O)(=O)O)cc3)c3ccc(-c4ccc(C(C)(C)C)cc4)cc3)cc2)c(C)c1,inactive
24,C[C@@H]1CN([C@@H](C)CO)C(=O)c2cc(NC(=O)Nc3ccc(F)cc3)ccc2O[C@@H](C)CCCCO[C@@H]1CN(C)Cc1ccccc1,inactive

row,SMILES,growth inhibition call
1,CCC(=C/[C@H](C)C/C=C/C(C)=C/[C@@H](C)C(=O)[C@@H](C)[C@H](O)[C@@H](C)C/C(C)=C/C(=O)O)/C=C/[C@@H]1OC(=O)C=C[C@@H]1C,active
2,CN(C)C(=O)C[C@@H]1CC[C@@H](NC(=O)C2CC2)[C@@H](CO)O1,inactive
3,CO[C@H]1C[C@H](O[C@@H]2/C(C)=C/C[C@@H]3C[C@@H](C[C@]4(CC[C@H](C)[C@@H](C5CCCCC5)O4)O3)OC(=O)[C@@H]3C=C(C)/C(=N/O)[C@H]4OC/C(=C\C=C\[C@@H]2C)[C@]43O)O[C@@H](C)[C@@H]1O,active
4,NC(=O)N1C(=O)[C@H]2[C@H](C1=O)[C@H]1C=C(c3ccc(CO)cc3)[C@@H]2[C@@H](C2CC2)N1Cc1cc2c(cc1Br)OCO2,inactive
5,CC(C)(ON=C(C(=O)NC1C(=O)N2C(C(=O)[O-])=C(C[n+]3ccccc3)CSC12)c1csc(N)n1)C(=O)O (stereo unspecified),inactive
6,C[C@@H]1CN([C@H](C)CO)C(=O)c2cc(NC(=O)Nc3ccccc3)ccc2O[C@@H](C)CCCCO[C@@H]1CN(C)Cc1ccccc1,inactive
7,COc1cccc(NC(=O)C[C@@H]2CC[C@@H]3[C@H](COc4ccc(NC(=O)C5CCOCC5)cc4C(=O)N3C)O2)c1,inactive
8,C[C@H](CO)N1C[C@H](C)[C@H](CN(C)Cc2ccc(C(=O)Nc3ccccc3N)cc2)Oc2c(NC(=O)Nc3cccc4ccccc34)cccc2C1=O,inactive
9,COCC#Cc1ccc2c(c1)O[C@H](CN(C)C(=O)c1ccccc1F)[C@@H](C)CN([C@@H](C)CO)S2(=O)=O,inactive
10,Cn1cnc(S(=O)(=O)N2C[C@H](O)COC[C@@H]3O[C@@H](CC(=O)NC4CCCC4)CC[C@H]32)c1,inactive
11,Cc1ccc(S(=O)(=O)Nc2ccc3c(c2)C(=O)N([C@@H](C)CO)C[C@H](C)[C@@H](CN(C)C(=O)Nc2ccc(C(F)(F)F)cc2)OCCCC[C@H](C)O3)cc1,inactive
12,C[C@@H]1CN([C@@H](C)CO)C(=O)c2cccc(NC(=O)Nc3ccc(C(F)(F)F)cc3)c2O[C@H]1CN(C)C(=O)Nc1ccc(F)cc1,active
13,Cc1noc(C)c1NC(=O)Nc1ccc2c(c1)C(=O)N([C@H](C)CO)C[C@@H](C)[C@H](CN(C)C(=O)Nc1ccc(C(F)(F)F)cc1)O2,inactive
14,C[C@H](O)C#Cc1ccc2c(c1)O[C@H](CN(C)C(=O)CN(C)C)[C@H](C)CN([C@H](C)CO)S2(=O)=O,inactive
15,C[C@H](CO)N1C[C@H](C)[C@@H](CN(C)Cc2ccc(C(F)(F)F)cc2)OCCCC[C@H](C)Oc2ccc(NC(=O)c3ccccc3)cc2C1=O,inactive
16,C[C@@H](O)[C@H]1C(=O)N2C(C(=O)O)=C(SCCNC=N)C[C@H]12,inactive
17,NC(=O)NN=Cc1ccc([N+](=O)[O-])o1,active
18,CC1=C(C(=O)O)N2C(=O)[C@@H](NC(=O)[C@H](N)c3ccccc3)[C@H]2SC1,inactive
19,CCNC(=O)C[C@@H]1CC[C@H](NC(=O)C2CCOCC2)[C@@H](CO)O1,inactive
20,C[C@@H]1CCCCO[C@H](CN(C)C(=O)Nc2ccc(C(F)(F)F)cc2)[C@@H](C)CN([C@H](C)CO)C(=O)c2cc(NC(=O)Cc3ccccc3)ccc2O1,inactive
21,CC(C)NC(=O)N(C)C[C@@H]1Oc2ccc(NC(=O)Nc3ccc4c(c3)OCO4)cc2CC(=O)N([C@@H](C)CO)C[C@H]1C,inactive
22,CN(C)c1cc(NC(=O)CNC(C)(C)C)c(O)c2c1C[C@H]1C[C@H]3[C@H](N(C)C)C(=O)[C@@H](C(N)=O)C(=O)[C@@]3(O)C(=O)[C@H]1C2=O,inactive
23,CCN(CC)C(=S)SSC(=S)N(CC)CC,active
24,C[C@H]1CCCCO[C@H](CN(C)C(=O)Nc2ccc(C(F)(F)F)cc2)[C@@H](C)CN([C@@H](C)CO)C(=O)c2cc(NS(=O)(=O)c3cn(C)cn3)ccc2O1,inactive

row,SMILES,growth inhibition call
1,CC[C@H]1OC(=O)[C@H](C)[C@@H](O[C@H]2C[C@@](C)(OC)[C@@H](O)[C@H](C)O2)[C@H](C)[C@@H](O[C@@H]2O[C@H](C)C[C@H](N(C)C)[C@H]2O)[C@](C)(O)C[C@@H](C)CN(C)[C@H](C)[C@@H](O)[C@]1(C)O,inactive
2,C[C@H](CO)N1C[C@H](C)[C@H](CN(C)CC2CC2)OCCCC[C@H](C)Oc2ccc(NC(=O)Cc3ccccc3)cc2C1=O,inactive
3,C[C@@H]1CN([C@H](C)CO)C(=O)c2cc(NC(=O)CCC(F)(F)F)ccc2O[C@@H](C)CCCCO[C@@H]1CN(C)Cc1ccccc1,inactive
4,C[C@H](CO)N1C[C@H](C)[C@H](CN(C)C(=O)Nc2ccccc2)Oc2c(NC(=O)Nc3ccc(C(F)(F)F)cc3)cccc2C1=O,inactive
5,C=Cn1cnc2c1c(=O)n(C)c(=O)n2C,inactive
6,NCc1ccccc1CC(=O)NC1C(=O)N2C(C(=O)O)=C(CSc3nnnn3CC(=O)O)CSC12 (stereo unspecified),active
7,C[C@@H]1CN([C@H](C)CO)C(=O)c2cc(NS(=O)(=O)c3ccc(F)cc3)ccc2O[C@H]1CN(C)S(=O)(=O)c1cccs1,inactive
8,COCCOC(=O)N1C(=O)[C@@]2(c3cc(C#CCC(C(=O)OC)C(=O)OC)ccc31)[C@H](C(=O)N1CCCCCCC1)[C@H]1C(=O)O[C@H](c3ccccc3)[C@H](c3ccccc3)N1[C@@H]2c1ccc(O)cc1,active
9,Cc1noc(C)c1NC(=O)Nc1ccc2c(c1)C(=O)N([C@@H](C)CO)C[C@H](C)[C@H](CN(C)C(=O)NC1CCCCC1)OCCCC[C@H](C)O2,inactive
10,Cc1noc(C)c1NC(=O)Nc1ccc2c(c1)C(=O)N([C@@H](C)CO)C[C@@H](C)[C@@H](CN(C)C(=O)Nc1ccccc1)OCCCC[C@@H](C)O2,inactive
11,CCCNC(=O)N1C[C@@H](O)COC[C@H]2O[C@H](CC(=O)NCCCN3CCOCC3)CC[C@@H]21,inactive
12,COc1ccc(NC(=O)Nc2ccc3c(c2)C(=O)N([C@@H](C)CO)C[C@@H](C)[C@@H](CN(C)C(=O)CCC(F)(F)F)OCCCC[C@@H](C)O3)cc1,inactive
13,Cc1ccc(S(=O)(=O)Nc2cccc3c2O[C@H](CN(C)S(=O)(=O)c2ccc(F)cc2)[C@@H](C)CN([C@H](C)CO)C3=O)cc1,inactive
14,Cn1cnc(CCNC(=O)C[C@@H]2CC[C@@H]3[C@H](COC[C@@H](O)CN3C(=O)Nc3ccc(C(F)(F)F)cc3)O2)c1,inactive
15,CC(=O)N1[C@H](CNC(=O)CN2CCOCC2)[C@H](c2ccccc2)[C@@H]1CO,inactive
16,Cc1ccc(S(=O)(=O)N[C@@H]2CC[C@H](CCNC(=O)CN3CCOCC3)O[C@@H]2CO)cc1,inactive
17,C[C@H]1CN([C@@H](C)CO)C(=O)c2cc(Br)cnc2O[C@H]1CN(C)S(=O)(=O)c1ccccc1F,inactive
18,NCc1cn(-c2ccccc2)nc1C12CC3CC(CC(C3)C1)C2,active
19,CN[C@@H]1[C@@H](C)O[C@@H](O[C@H]2[C@H](C)O[C@@H](O[C@@H]3/C(C)=C/C[C@@H]4C[C@@H](C[C@]5(C=C[C@H](C)[C@@H](C(C)C)O5)O4)OC(=O)[C@@H]4C=C(C)[C@@H](O)[C@H]5OC/C(=C\C=C\[C@@H]3C)[C@]54O)C[C@@H]2OC)C[C@H]1OC,active
20,Cc1noc(C)c1NC(=O)N(C)C[C@@H]1OCCCC[C@@H](C)Oc2ccc(NC(=O)Nc3ccc(F)cc3)cc2C(=O)N([C@@H](C)CO)C[C@H]1C,inactive
21,C[C@H](CO)N1C[C@H](C)[C@H](CN(C)Cc2ccncc2)Oc2ccc(NC(=O)Nc3cccc4ccccc34)cc2CC1=O,inactive
22,COc1ccc2c3c([nH]c2c1)[C@H](CO)N(C[C@]13CCN(CC1)CC1CCCCC1)C(=O)Nc1cccc(c1)F,inactive
23,CO[C@@]12[C@H](COC(N)=O)C3=C(C(=O)C(C)=C(N)C3=O)N1C[C@@H]1N[C@@H]12,inactive
